The results in this text go back to PubChem BioAssay.

What is called inhibition is the relative decrease from the control value, in per cent. In general, viability refers to a per cent measure of how many cells are alive, often set against a control. Usually AC50 stands for the concentration at which the activity in the assay is half-maximal.

Several values for one entry are separate records, joined by “and”; a condition that tells them apart may be missing. Equal values may be shown once. Records with an inconclusive call do not appear. For some assays here: Entries with a potency or affinity are not part of this list. Activity calls are given as the source filed them. Unless noted, the limit is not given here; nearly all actives have AC50 up to about 26 µM.

A short description of assay [1]: polyglutamine-triggered caspase-3 activation inhibitors, cell-based (AID 1583). The conditions noted are these: polyglutamine-induced caspase-3 activation, cell assay; stronger effect = higher value;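 tested at 10 µM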.
The nature of assay [2]: suppressors of polyQ aggregation in yeast, 75Q-TubU reporter (AID 1593). The conditions noted are these: Yeast 75Q polyglutamine aggregation reporter.
The nature of assay [3]: rescue of polyQ-huntingtin neuronal dysfunction in worms, whole organism, C. elegans mechanosensory neurons, N-terminal huntingtin (AID 1599). The conditions noted are these: touch response, stronger effect = higher value.
A short description of assay [4]: inhibitors of mitochondrial cytochrome c release, biochemical, purified mitochondria (AID 1603).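 Also: mouse liver mitochondria challenged with calcium chloride; signal normalized to the plate average as 100%.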 The conditions noted are these: stronger effect = lower value.
The nature of assay [5]: inhibitors of polyQ protein aggregation (AID 1604). The conditions noted are these: polyglutamine-induced protein aggregation inhibition assay; stronger effect = higher value; tested at 2.5 µM.
Assay [6] in a line: enhancers of glutamate uptake in motor neurons, MN-1 cell line (AID 1612).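 Also: tested at 1 µM final; 0% = mean of DMSO vehicle wells on each plate; positive means more glutamate uptake than control and negative means less.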 The following applies: MN-1 motor neuron cells, stronger effect = higher value.
Assay [7] in a line: suppressors of polyglutamine aggregation in yeast, 75Q-TubH (AID 1616). The conditions noted are these: S. cerevisiae 75Q-TubH polyglutamine aggregation suppression; stronger effect = higher value.
The nature of assay [8]: liver-stage malaria parasite growth inhibition, primary screen, cell-based, HepG2, luciferase luminescence, HepG2 viability (AID 624349; in the data active = parasite load remaining mostly below about 12%, no sharp cut-off; inactive = mostly above about 10%;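 also: 100% = mean of DMSO negative control wells on the same plate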). The conditions noted are these: P. berghei liver stage in HepG2, luciferase luminescence, concentration not given here; parasite load remaining: stronger effect = lower value; viability: measured here: HepG2 viability without parasites.
Assay [9] is described as follows: differential killing of epithelial or mesenchymal cells, primary screen, imaging, PC-3E GFP, TEM4-18 mCherry, co-culture (AID 1345086;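 active = compounds killing one labelled cell type while sparing the other, by normalised counts and ratio limits, not self-fluorescent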;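 as to all read-outs here: cells exposed to compound for 72 h before imaging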;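 as to red/green cell ratio (normalised): normalised mesenchymal count divided by normalised epithelial count so high means epithelial killing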). The following applies: imaging cell counts, at 1 µM; for red/green cell ratio (normalised): actives lie on both sides, counts scaled to control wells, 1 = unselective.
The nature of assay [10]: growth inhibition of DIPG glioma cells, dose response, cell-based, SU-DIPG-XIII, MIPE4.0, CellTiter-Glo, qHTS (AID 1347061; cut-off not given, nearly all actives have AC50 up to about 37 µM;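 also: cells exposed to compound for 48 hours before readout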). The following applies: SU-DIPG-XIII viability, CellTiter-Glo ATP luminescence. On the technique in general: ATP-based viability assays read luminescence as a measure of living cells.
Assay [11] can be described thus: growth inhibition of DIPG glioma cells, dose response, cell-based, SU-DIPG-IV, MIPE4.0, CellTiter-Glo, qHTS (AID 1347063; cut-off not given, nearly all actives have AC50 up to about 30 µM;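 also: compound exposure lasted 48 hours before the viability readout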). The conditions noted are these: SU-DIPG-IV viability, CellTiter-Glo ATP luminescence.
Assay [12] can be described thus: viability loss in pontine glioma line – cell-based, SU-DIPG-XXV, MIPE5.0, CellTiter-Glo, qHTS, dose response (AID 1347065).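 Also: cells exposed to compound for 48 hours before ATP readout.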 The following applies: CellTiter-Glo ATP luminescence.
A short description of assay [13]: sensitizers of A549 cells to miR-34 induction, primary screen, imaging, A549 dox-inducible miR-34, nuclei and caspase counts (AID 1347080;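 active = compounds whose cell count with miR-34 switched on is under 0.7 times the count with it off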). The following applies: A549 miR-34 inducible, Hoechst nuclei count, 48 h.
Assay [14] concerns the target NAD(+) hydrolase SARM1 (Homo sapiens) (UniProt Q6SZW1). Nature of the assay: SARM1 TIR NADase inhibitors, cell lysate, NAD-Glo luminescence (AID 1508614;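 active = compound whose remaining NAD level is above about 45 nM, limit read from the data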;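 also: higher remaining NAD means stronger inhibition of SARM1 NADase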). The conditions noted are these: SAM-TIR HEK293T lysate NADase, at 1 µM, stronger effect = higher value.
Assay [15] concerns the target Mitogen-activated protein kinase 7 (Homo sapiens) (UniProt Q13164). Nature of the assay: ERK5 transactivation activators in reporter cells, primary screen, cell-based, HTS (AID 1508626;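 active = luciferase signal above three times the same-plate solvent-only control wells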;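 also: luciferase driven by Gal4-ERK5 fusion binding five Gal4 sites before minimal TATA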). The conditions noted are these: HeLa Gal4-ERK5 transactivation, 18 h, at 5 µM, stronger effect = higher value.
Assay [16] can be described thus: growth inhibition of DIPG glioma cells, dose response, cell-based, SU-DIPG-XVII, MIPE5.0, CellTiter-Glo, qHTS (AID 1347060).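 As to AC50: cells exposed to compound for 48 hours before viability readout.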 The conditions noted are these: SU-DIPG-XVII viability, CellTiter-Glo ATP luminescence.
Assay [17] is described as follows: growth inhibition of DIPG glioma cells, dose response, cell-based, JHH-DIPG-1, MIPE4.0, CellTiter-Glo, qHTS (AID 1347062; cut-off not given, nearly all actives have AC50 up to about 27 µM). The conditions noted are these: JHH-DIPG-1 viability, CellTiter-Glo ATP luminescence.
Assay [18] is described as follows: SU-DIPG-VI glioma cell viability, MIPE4.0 library, CellTiter-Glo luminescence, qHTS (AID 1347066; cut-off not given, nearly all actives have AC50 up to about 30 µM;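 also: cells exposed to compound for 48 hours before readout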). The conditions noted are these: CellTiter-Glo ATP luminescence.
Assay [19] in a line: JHH-DIPG-1 glioma cell viability, MIPE5.0 library, CellTiter-Glo luminescence, qHTS (AID 1347067).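 Also: cells exposed to compound for 48 hours before readout.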 The conditions noted are these: JHH-DIPG-1 glioma viability, CellTiter-Glo ATP luminescence.
Assay [20] in a line: SU-DIPG-XXV glioma cell viability, MIPE5.0 library, qHTS (AID 1347068; cut-off not given, nearly all actives have IC50 up to about 30 µM).
Assay [21] is described as follows: growth inhibition of DIPG glioma cells, dose response, cell-based, SU-DIPG-XIII, MIPE5.0, CellTiter-Glo, qHTS (AID 1347064; cut-off not given, nearly all actives have AC50 up to about 23 µM;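 also: cells exposed to compound for 48 hours before the viability read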). The conditions noted are these: SU-DIPG-XIII viability, CellTiter-Glo ATP luminescence.
Assay [22] is described as follows: inhibitors of Cryptococcus chitosan production, flow cytometry, Cibacron Brilliant Red staining (AID 1347148; call rule not given here;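 also: compound exposure lasted three days at 37 degrees C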). The following applies: Cryptococcus neoformans chitosan, stronger effect = lower value; at 10 µM unless noted. In general terms: Flow cytometry measures light scatter and fluorescence of single cells or particles in a stream.
Assay [23] is described as follows: survival rescue of mitochondrial mutant cells in low glucose, primary screen, MELAS cybrids, Rieske KO mouse fibroblasts, CellTiter-Glo (AID 1508586;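 active = mean z-score across replicates of 1.96 or higher in either the MELAS or the Rieske mutant cell line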;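 also: z relative to plate mean and SD of compound and empty wells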).
Assay [24] can be described thus: viability rescue of complex I mutant cybrids, primary screen, cell-based, galactose medium, ATP luminescence (AID 1645843;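 active = z-score of at least 1.8 in each of two replicates, scored against plate mean and spread of sample wells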;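 also: positive z means more ATP and so rescue of galactose-driven cybrid death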). The conditions noted are these: complex I mutant cybrid cells, 72 h, stronger effect = higher value.
The nature of assay [25]: circadian clock period modulators, cell-based, LOPAC library, luminescence reporter (AID 2774; call rule not given here;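 also: values are relative to mean of DMSO wells on each plate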). The conditions noted are these: circadian reporter cells, at 7 µM, actives lie on both sides.
For assay [26], the system named is Hepatitis C virus NS3 helicase. Put plainly: HCV NS3 helicase inhibitors, primary screen, biochemical, fluorescence polarization, LOPAC1280 library (AID 687035; in the data active = inhibition above about 37%). The following applies: Purified HCV NS3 helicase, Cy5-dT15 ssDNA binding fluorescence polarization; stronger effect = higher value; concentration not given here. A general note: Polarisation of emitted light reports the rotation of a fluorescent probe.

The nature of assay [27]: Cy5 fluorescence quenching or enhancement artefacts, artefact control for HCV NS3 helicase inhibitor project, biochemical, LOPAC1280 (AID 687037; call rule not given here). The conditions noted are these: Cy5-DNA-NS3h complex fluorescence interference counterscreen.
A short description of assay [28]: phospholipid biosynthesis inhibitors in animal cells, primary screen, cell-based, LOPAC library, screen 4 (AID 1347384; call rule not given here). The following applies: phospholipid biosynthesis inhibition screen, at 10 µM.
Setting [29] is: measured here: epithelial PC-3E GFP cell survival.
Where [30] appears, read: measured here: mesenchymal TEM4-18 mCherry cell survival.
[31] abbreviates: stronger effect = lower value, cell number ratio, induced over uninduced.
The mark [32] stands for this setting: measured here: relative caspase fold change +Dox/-Dox.
Where [33] appears, read: measured here: total cells with miR-34 induction, stronger effect = lower value.
Setting [34] is: measured here: total cells without miR-34 induction.

Chain of Mitogen-activated protein kinase 7 (Homo sapiens) (Q13164 whole entry, looked up, the tested form may be a part): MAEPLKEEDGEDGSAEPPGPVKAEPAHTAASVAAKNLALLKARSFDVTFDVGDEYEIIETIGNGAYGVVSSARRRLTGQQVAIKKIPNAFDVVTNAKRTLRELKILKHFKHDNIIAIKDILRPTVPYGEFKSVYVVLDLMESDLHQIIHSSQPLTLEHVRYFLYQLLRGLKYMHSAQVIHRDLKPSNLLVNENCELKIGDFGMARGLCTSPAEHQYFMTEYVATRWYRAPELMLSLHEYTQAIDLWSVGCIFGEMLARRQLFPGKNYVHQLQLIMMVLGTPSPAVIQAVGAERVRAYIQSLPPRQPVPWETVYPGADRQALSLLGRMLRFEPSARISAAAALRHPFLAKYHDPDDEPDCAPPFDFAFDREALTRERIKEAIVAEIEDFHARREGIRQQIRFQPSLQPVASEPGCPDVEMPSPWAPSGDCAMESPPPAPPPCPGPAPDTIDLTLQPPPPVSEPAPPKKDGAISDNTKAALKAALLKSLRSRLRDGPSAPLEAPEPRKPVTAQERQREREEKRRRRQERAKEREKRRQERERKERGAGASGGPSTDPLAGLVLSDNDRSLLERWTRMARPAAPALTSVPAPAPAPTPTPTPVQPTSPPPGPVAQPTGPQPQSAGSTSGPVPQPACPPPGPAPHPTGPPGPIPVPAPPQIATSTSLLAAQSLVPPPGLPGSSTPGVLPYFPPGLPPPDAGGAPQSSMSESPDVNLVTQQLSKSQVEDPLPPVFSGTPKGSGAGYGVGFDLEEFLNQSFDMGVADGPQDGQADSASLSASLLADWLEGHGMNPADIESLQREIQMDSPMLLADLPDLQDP
Chain of NAD(+) hydrolase SARM1 (Homo sapiens) (Q6SZW1 whole entry, looked up, the tested form may be a part): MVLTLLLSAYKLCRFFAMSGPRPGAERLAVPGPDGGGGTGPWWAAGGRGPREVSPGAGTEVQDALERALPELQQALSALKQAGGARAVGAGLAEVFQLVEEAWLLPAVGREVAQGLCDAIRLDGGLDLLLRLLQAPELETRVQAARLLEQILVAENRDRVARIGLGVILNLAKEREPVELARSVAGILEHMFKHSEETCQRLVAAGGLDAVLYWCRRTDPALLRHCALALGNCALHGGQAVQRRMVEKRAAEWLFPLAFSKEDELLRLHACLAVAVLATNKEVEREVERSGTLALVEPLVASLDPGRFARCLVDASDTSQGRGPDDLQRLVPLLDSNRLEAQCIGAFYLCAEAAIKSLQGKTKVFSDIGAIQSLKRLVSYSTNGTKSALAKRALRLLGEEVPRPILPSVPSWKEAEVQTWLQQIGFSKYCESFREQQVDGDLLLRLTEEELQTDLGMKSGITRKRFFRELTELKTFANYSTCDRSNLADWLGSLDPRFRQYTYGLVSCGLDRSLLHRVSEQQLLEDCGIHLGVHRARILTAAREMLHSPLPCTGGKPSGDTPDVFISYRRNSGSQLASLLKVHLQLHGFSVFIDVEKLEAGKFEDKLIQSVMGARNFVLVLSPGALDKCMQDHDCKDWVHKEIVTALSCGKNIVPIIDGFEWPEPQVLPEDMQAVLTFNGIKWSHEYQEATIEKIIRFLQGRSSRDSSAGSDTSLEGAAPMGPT

In the case of `C=CC[C@@H]1/C=C(\C)C[C@H](C)C[C@H](OC)[C@H]2O[C@@](O)(C(=O)C(=O)N3CCCC[C@H]3C(=O)O[C@H](/C(C)=C/[C@@H]3CC[C@@H](O)[C@H](OC)C3)[C@H](C)[C@@H](O)CC1=O)[C@H](C)C[C@@H]2OC`, the inhibition in assay [1] is -0.04%. The compound also yielded a score in assay [2] of -0.08. In [3], this compound gave a rescue above control of 0. Besides, the cytochrome c release ratio in assay [4] came to 2.76. For the same compound, in [5], the inhibition of aggregation was determined as 0%. In addition, in assay [6], the glutamate uptake change amounted to 0%. Besides, the aggregation suppression score in [7] amounted to 0.207. Also, the parasite load remaining in assay [8] is 58.3% (inactive). This compound also registered a viability in assay [8] of 97.1%. Further, the red/green cell ratio (normalised) in assay [9] is 1.19 (inactive). The results for the normalised cell number in [9] (setting [29]) and in assay [9] (setting [30]) were 0.77 and 0.91, respectively. The AC50 is 23.5 µM (active) in [10], 1.18 µM (active) in [11] and 20.9 µM (active) in assay [12]. The fold change in assay [13] (setting [31]) was 1.03 (inactive) and 0.874 (inactive); in assay [13] (setting [32]) it was 1.61 and 2.51. The cell count was 4360 and 8620 in [13] (setting [33]); 4240 and 9860 in assay [13] (setting [34]). In [14], the remaining NAD was 10 nM (inactive). In addition, the luciferase signal in [15] was 68 AU (inactive).

Turning to `CC(=O)NC(CS)C(=O)O` (stereo unspecified), the red/green cell ratio (normalised) in assay [9] was 1.09 (inactive). Besides, the values for the normalised cell number in assay [9] (setting [29]) and in assay [9] (setting [30]) were 1.24 and 1.36, respectively. Moreover, the compound was classed as inactive in assay [16], in assay [10], in [17], in [11], in [12] and in assay [18]. Moreover, the compound was called inactive in assay [19] and in assay [20].

As for `Cc1coc2c1C(=O)C(=O)c1c-2ccc2c1CCCC2(C)C`, in [8], the parasite load remaining is 23.1% (inactive). In assay [8], this compound registered a viability of 97.5%. Besides, the red/green cell ratio (normalised) in assay [9] is 1.04 (inactive). The results for the normalised cell number in [9] (setting [29]) and in [9] (setting [30]) were 0.67 and 0.7, respectively. In addition, the half-maximal activity concentration (AC50) in assay [16] was 5.9 µM (active); in assay [11] it was 3.32 µM (active); in assay [21], 5.9 µM (active); in assay [12] it was 16.6 µM (active); in assay [19], 7.42 µM (active). Also, the call in assay [10] and in assay [20] was inactive. Also, the fold change was 1.17 (inactive) and 1.16 (inactive) and 1.64 (inactive) in assay [13] (setting [31]); 1.11 and 0.52 and 0.868 in [13] (setting [32]). The cell count was 934 and 1820 and 2140 in assay [13] (setting [33]); 800 and 1570 and 1300 in [13] (setting [34]). The fold fluorescence in assay [22] is 3.12 [at 169.9 µM] (inactive). The z-score in assay [23] (MELAS cybrid survival, CellTiter-Glo 48 h, stronger effect = higher value) is 0.593 (inactive) and 0.0182 (inactive); in [23] (Rieske KO mouse fibroblast survival, CellTiter-Glo 72 h), 0.381 and 0.81; in [24], -1.64 (inactive). Besides, the luciferase signal in assay [15] was 32 AU (inactive).

Take `CC1=C(C(=O)O)N2C(=O)[C@@H](NC(=O)C(N)c3ccccc3)[C@H]2SC1` (stereo partly specified): the period change in assay [25] is 0.02 h (inactive). In assay [8], the parasite load remaining was 96% (inactive) and 49.4% (inactive). Also, the viability in assay [8] was 72.1% and 86.5%. The inhibition in assay [26] is -4% (inactive). In addition, the fluorescence ratio (interference) in [27] was 0.9 (inactive). Further, the red/green cell ratio (normalised) in [9] was 1.15 (inactive). Besides, the normalised cell number in [9] (setting [29]) stood at 1.06; in assay [9] (setting [30]), 1.23. Moreover, the result in assay [10], in assay [17], in [11], in assay [18] and in assay [28] was inactive. Besides, the fold change in assay [13] (setting [31]) was 1.03 (inactive) and 0.832 (inactive); in [13] (setting [32]) it was 1.45 and 2.29. The cell count was 10100 and 11100 in assay [13] (setting [33]); 9800 and 13300 in assay [13] (setting [34]). The z-score in assay [24] was 0.41 (inactive).
